In the supplement of paper PMC4022240:
± gives the standard deviation.

T1: HaloTag-ATRX ADD domain (163-292)
T1 chain: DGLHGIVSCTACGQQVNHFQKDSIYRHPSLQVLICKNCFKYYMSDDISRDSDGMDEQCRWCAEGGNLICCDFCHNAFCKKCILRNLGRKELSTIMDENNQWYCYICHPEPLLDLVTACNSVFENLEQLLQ


Molecular target: T1, HaloTag-ATRX ADD domain (163-292)
Assay: peptide microarray binding signal (635 nm), min-max normalized on array (fraction of array maximum); higher = stronger binding
Settings: peptide region: Unmod H1 variant; binder concentration: 50 nM
In short: (§1)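 Triplicate spots of histone 13-mer peptide–cellulose conjugates with a Cy3 tracer were printed on nitrocellulose and probed for 1 h at 4°C with biotin-labelled HaloTag reader fusions (10 nM to 1 μM) plus streptavidin-Alexa Fluor 647 or rabbit histone antibodies (1:10,000 to 1:2,000) plus anti-rabbit Alexa 647. An Axon GenePix 4000B read the 635 nm channel. Binding signal is the spot-triplicate mean intensity after min-max scaling within each library.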

| Binder | peptide microarray binding signal |
| --- | --- |
| KKAPKSPAKAKAV [Unmod H1 variant K K A P K S P A K A K A V] | 0.00658 ± 0.0021 |

Same assay, conditions: peptide region: Unmod H1 variant; binder concentration: 500 nM

| Binder | peptide microarray binding signal |
| --- | --- |
| KKAPKSPAKAKAV [Unmod H1 variant K K A P K S P A K A K A V] | 0.00976 ± 0.00041 |
| KAKSSAKRAGKKK [Unmod H1 variant K A K S S A K R A G K K K] | 0.016 ± 0.0011 |

Molecular target: HaloTag-ING2 PHD (mouse Ing2 200-280)
Assay: as above
Settings: peptide region: Unmod H1 variant; binder concentration: 10 nM
In short: as §1

| Binder | peptide microarray binding signal |
| --- | --- |
| KKAPKSPAKAKAV [Unmod H1 variant K K A P K S P A K A K A V] | 0.00412 ± 0.0002 |

Same assay, conditions: peptide region: Unmod H1 variant; binder concentration: 100 nM

| Binder | peptide microarray binding signal |
| --- | --- |
| KKAPKSPAKAKAV [Unmod H1 variant K K A P K S P A K A K A V] | 0.00978 ± 0.00048 |
| KAKSSAKRAGKKK [Unmod H1 variant K A K S S A K R A G K K K] | 0.00369 ± 5.6e-05 |

Molecular target: anti-H3K4me3 antibody ab8580
Assay: as above
Settings: peptide region: Unmod H1 variant; binder concentration: 1:2,000 dilution
In short: as §1

| Binder | peptide microarray binding signal |
| --- | --- |
| KKAPKSPAKAKAV [Unmod H1 variant K K A P K S P A K A K A V] | 0.000793 ± 4.5e-05 |
| KAKSSAKRAGKKK [Unmod H1 variant K A K S S A K R A G K K K] | 0.00034 ± 6.1e-06 |

Same assay, conditions: peptide region: Unmod H1 variant; binder concentration: 1:10,000 dilution

| Binder | peptide microarray binding signal |
| --- | --- |
| KKAPKSPAKAKAV [Unmod H1 variant K K A P K S P A K A K A V] | 0.00154 ± 3.9e-05 |

Molecular target: anti-H3K9me3 antibody ab8898
Assay: as above
Settings: peptide region: Unmod H1 variant; binder concentration: 1:2,000 dilution
In short: as §1

| Binder | peptide microarray binding signal |
| --- | --- |
| KKAPKSPAKAKAV [Unmod H1 variant K K A P K S P A K A K A V] | 0.000347 ± 9.2e-06 |
| KAKSSAKRAGKKK [Unmod H1 variant K A K S S A K R A G K K K] | 0.000227 |

Same assay, conditions: peptide region: Unmod H1 variant; binder concentration: 1:10,000 dilution

| Binder | peptide microarray binding signal |
| --- | --- |
| KKAPKSPAKAKAV [Unmod H1 variant K K A P K S P A K A K A V] | 0.00115 ± 2e-05 |

Molecular target: T1, HaloTag-ATRX ADD domain (163-292)
Assay: as above
Settings: peptide region: Unmod H2A variant; binder concentration: 50 nM
In short: as §1

| Binder | peptide microarray binding signal |
| --- | --- |
| QGGKARAKSKSRS [Unmod H2A variant Q G G K A R A K S K S R S] | 0.0112 ± 0.00043 |
| SGRGKQGGKARAK [Unmod H2A variant S G R G K Q G G K A R A K] | 0.0203 ± 0.0024 |
| QGGKARAKAKSRS [Unmod H2A variant Q G G K A R A K A K S R S] | 0.0073 ± 0.00042 |

Same assay, conditions: peptide region: Unmod H2A variant; binder concentration: 500 nM

| Binder | peptide microarray binding signal |
| --- | --- |
| QGGKARAKSKSRS [Unmod H2A variant Q G G K A R A K S K S R S] | 0.0328 ± 0.0016 |
| SGRGKQGGKARAK [Unmod H2A variant S G R G K Q G G K A R A K] | 0.0194 ± 0.0069 |
| QGGKARAKAKSRS [Unmod H2A variant Q G G K A R A K A K S R S] | 0.0168 ± 0.0004 |

Molecular target: HaloTag-ING2 PHD (mouse Ing2 200-280)
Assay: as above
Settings: peptide region: Unmod H2A variant; binder concentration: 10 nM
In short: as §1

| Binder | peptide microarray binding signal |
| --- | --- |
| QGGKARAKSKSRS [Unmod H2A variant Q G G K A R A K S K S R S] | 0.00824 ± 9.4e-05 |
| SGRGKQGGKARAK [Unmod H2A variant S G R G K Q G G K A R A K] | 0.0104 ± 0.00068 |
| QGGKARAKAKSRS [Unmod H2A variant Q G G K A R A K A K S R S] | 0.002507 ± 1.4e-05 |

Same assay, conditions: peptide region: Unmod H2A variant; binder concentration: 100 nM

| Binder | peptide microarray binding signal |
| --- | --- |
| QGGKARAKSKSRS [Unmod H2A variant Q G G K A R A K S K S R S] | 0.0201 ± 0.0027 |
| SGRGKQGGKARAK [Unmod H2A variant S G R G K Q G G K A R A K] | 0.0167 ± 0.00073 |
| QGGKARAKAKSRS [Unmod H2A variant Q G G K A R A K A K S R S] | 0.00758 ± 0.0021 |

Molecular target: anti-H3K4me3 antibody ab8580
Assay: as above
Settings: peptide region: Unmod H2A variant; binder concentration: 1:2,000 dilution
In short: as §1

| Binder | peptide microarray binding signal |
| --- | --- |
| QGGKARAKSKSRS [Unmod H2A variant Q G G K A R A K S K S R S] | 0.00194 ± 0.00036 |
| SGRGKQGGKARAK [Unmod H2A variant S G R G K Q G G K A R A K] | 0.000151 ± 1.7e-06 |
| QGGKARAKAKSRS [Unmod H2A variant Q G G K A R A K A K S R S] | 0.00164 ± 0.00013 |

Same assay, conditions: peptide region: Unmod H2A variant; binder concentration: 1:10,000 dilution

| Binder | peptide microarray binding signal |
| --- | --- |
| QGGKARAKSKSRS [Unmod H2A variant Q G G K A R A K S K S R S] | 0.00143 ± 2.4e-05 |
| SGRGKQGGKARAK [Unmod H2A variant S G R G K Q G G K A R A K] | 0.00337 ± 0.0001 |
| QGGKARAKAKSRS [Unmod H2A variant Q G G K A R A K A K S R S] | 0.001027 ± 1e-05 |

Molecular target: anti-H3K9me3 antibody ab8898
Assay: as above
Settings: peptide region: Unmod H2A variant; binder concentration: 1:2,000 dilution
In short: as §1

| Binder | peptide microarray binding signal |
| --- | --- |
| QGGKARAKSKSRS [Unmod H2A variant Q G G K A R A K S K S R S] | 0.000574 ± 1.1e-05 |
| SGRGKQGGKARAK [Unmod H2A variant S G R G K Q G G K A R A K] | 0.00112 ± 1.7e-05 |
| QGGKARAKAKSRS [Unmod H2A variant Q G G K A R A K A K S R S] | 0.000302 ± 3.1e-06 |

Same assay, conditions: peptide region: Unmod H2A variant; binder concentration: 1:10,000 dilution

| Binder | peptide microarray binding signal |
| --- | --- |
| QGGKARAKSKSRS [Unmod H2A variant Q G G K A R A K S K S R S] | 0.000807 ± 1.5e-05 |
| SGRGKQGGKARAK [Unmod H2A variant S G R G K Q G G K A R A K] | 0.00133 |
| QGGKARAKAKSRS [Unmod H2A variant Q G G K A R A K A K S R S] | 0.000404 ± 4.4e-06 |
